# Hit rate of the full screen: of about 5,500 compounds, about 2,000 (36%) were called active. About 18% were inconclusive and are not listed. Some of the results follow. Unmarked numbers belong to inactive results. No stated cut-off is given here; in the data, active means normalized growth mostly below about 0.91 (no sharp cut-off); inconclusive means no clear call, values can overlap the other calls; inactive means mostly above about 0.92.
# Assay: chemical genetic growth profiling, strain panel (AID 1159580);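 further: tested at 20 µM; growth read once vehicle control cultures reached saturation at 30 °C; 1 = growth at the plate median or of vehicle wells; lower values mean less growth of the strain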
# Details: S. cerevisiae deletion strains, growth OD
# [1] = locus YAL021C, strain ccr4, hits give low values
# [2] = locus YAL026C, strain drs2, hits give low values
# [3] = locus YAL030W, strain snc1, hits give low values
# [4] = locus YBL061C, strain skt5, hits give low values
# [5] = locus YBR009C, strain hhf1, hits give low values
# [6] = locus YBR023C, strain chs3, hits give low values
# [7] = locus YBR171W, strain sec66, hits give low values
# [8] = locus YBR231C, strain swc5, hits give low values
# [9] = locus YBR279W, strain paf1, hits give low values
# [10] = locus YCL011C, strain gbp2, hits give low values
# [11] = locus YCL016C, strain dcc1, hits give low values
# [12] = locus YCL061C, strain MRC1, hits give low values
# [13] = locus YCL069W, strain vba3, hits give low values
# [14] = locus YCR088W, strain abp1, hits give low values
# [15] = locus YDL005C, strain med2, hits give low values
# [16] = locus YDL040C, strain nat1, hits give low values
# [17] = locus YDR001C, strain nth1, hits give low values
# [18] = locus YDR069C, strain doa4, hits give low values
# [19] = locus YDR137W, strain rgp1, hits give low values
# [20] = locus YDR159W, strain sac3, hits give low values
# [21] = locus YDR297W, strain sur2, hits give low values
# [22] = locus YDR334W, strain swr1, hits give low values
# [23] = locus YDR335W, strain msn5, hits give low values
# [24] = locus YDR392W, strain spt3, hits give low values
# [25] = locus YEL003W, strain gim4, hits give low values
# [26] = locus YEL037C, strain rad23, hits give low values
# [27] = locus YEL061C, strain CIN8 (second series), hits give low values
# [28] = locus YER015W, strain faa2, hits give low values
# [29] = locus YER016W, strain bim1, hits give low values
# [30] = locus YER111C, strain swi4, hits give low values
# [31] = locus YER155C, strain BEM2 (second series), hits give low values
# [32] = locus YFR010W, strain ubp6, hits give low values
# [33] = locus YGL167C, strain pmr1, hits give low values
# [34] = locus YGL173C, strain kem1, hits give low values
# [35] = locus YGL227W, strain vid30, hits give low values
# [36] = locus YGL240W, strain doc1, hits give low values
# [37] = locus YGL253W, strain hxk2, hits give low values
# [38] = locus YHR013C, strain ard1, hits give low values
# [39] = locus YHR027C, strain rpn1, hits give low values
# [40] = locus YHR030C, strain SLT2, hits give low values
# [41] = locus YHR079C, strain IRE1, hits give low values
# [42] = locus YHR142W, strain chs7, hits give low values
# [43] = locus YJL092W, strain hpr5, hits give low values
# [44] = locus YJL095W, strain BCK1 (second series), hits give low values
# [45] = locus YJL095W, strain BCK1, hits give low values
# [46] = locus YJL115W, strain asf1, hits give low values
# [47] = locus YJL129C, strain trk1, hits give low values
# [48] = locus YJL154C, strain vps35, hits give low values
# [49] = locus YJL164C, strain tpk1, hits give low values
# [50] = locus YJL166W, strain qcr8, hits give low values
# [51] = locus YJL187C, strain SWE1, hits give low values
# [52] = locus YJR066W, strain TOR1, hits give low values
# [53] = locus YKL160W, strain elf1, hits give low values
# [54] = locus YKR026C, strain gcn3, hits give low values
# [55] = locus YKR091W, strain srl3, hits give low values
# [56] = locus YLL001W, strain dnm1, hits give low values
# [57] = locus YLL026W, hits give low values
# [58] = locus YLL041C, strain sdh2, hits give low values
# [59] = locus YLR027C, strain aat2, hits give low values
# [60] = locus YLR113W, strain HOG1, hits give low values
# [61] = locus YLR221C, strain rsa3, hits give low values
# [62] = locus YLR258W, strain gsy2, hits give low values
# [63] = locus YLR262C, strain YPT6 (second series), hits give low values
# [64] = locus YLR320W, strain mms22, hits give low values
# [65] = locus YLR342W, strain FKS1, hits give low values
# [66] = locus YLR357W, strain rsc2, hits give low values
# [67] = locus YLR370C, strain arc18, hits give low values
# [68] = locus YLR384C, strain iki3, hits give low values
# [69] = locus YML120C, strain ndi1, hits give low values
# [70] = locus YMR058W, strain fet3, hits give low values
# [71] = locus YMR125W, strain sto1, hits give low values
# [72] = locus YMR129W, hits give low values
# [73] = locus YMR205C, strain PFK2, hits give low values
# [74] = locus YMR231W, strain pep5, hits give low values
# [75] = locus YNL071W, strain lat1, hits give low values
# [76] = locus YNL183C, strain NPR1, hits give low values
# [77] = locus YNL209W, strain ssb2, hits give low values
# [78] = locus YNL248C, strain rpa49, hits give low values
# [79] = locus YNL322C, strain KRE1 (second series), hits give low values
# [80] = locus YNR049C, strain mso1, hits give low values
# [81] = locus YOR001W, strain rrp6, hits give low values
# [82] = locus YOR070C, strain gyp1, hits give low values
# [83] = locus YOR080W, strain dia2, hits give low values
# [84] = locus YOR083W, strain WHI5, hits give low values
# [85] = locus YOR106W, strain vam3, hits give low values
# [86] = locus YOR231W, strain MKK1, hits give low values
# [87] = locus YOR265W, strain rbl2, hits give low values
# [88] = locus YOR270C, strain vph1, hits give low values
# [89] = locus YOR290C, strain snf2, hits give low values
# [90] = locus YPL051W, strain arl3, hits give low values
# [91] = locus YPL078C, strain atp4, hits give low values
# [92] = locus YPL106C, strain sse1, hits give low values
# [93] = locus YPL240C, strain hsp82, hits give low values
# [94] = locus YPL256C, strain CLN2, hits give low values
smiles,measurement,setting,value
O=c1c(-c2ccc(O)cc2)coc2c(C3O[C@H](CO)[C@@H](O)[C@H](O)[C@H]3O)c(O)ccc12 (stereo not given in full),normalized growth,[1],1.01
same,normalized growth,[2],0.991
same,normalized growth,[3],0.982
same,normalized growth,[4],0.977
same,normalized growth,[5],0.957
same,normalized growth,[6],0.991
same,normalized growth,[7],0.977
same,normalized growth,[8],0.979
same,normalized growth,[9],0.985
same,normalized growth,[10],0.968
same,normalized growth,[11],0.991
same,normalized growth,[12],0.994
same,normalized growth,[13],0.973
same,normalized growth,[14],0.996
same,normalized growth,[15],0.978
same,normalized growth,[16],0.977
same,normalized growth,[17],0.978
same,normalized growth,[18],1
same,normalized growth,[19],0.995
same,normalized growth,[20],0.933
same,normalized growth,"locus YDR195W, strain ref2",0.951
same,normalized growth,[21],0.978
same,normalized growth,[22],0.973
same,normalized growth,[23],0.987
same,normalized growth,[24],0.876
same,normalized growth,[25],0.979
same,normalized growth,[26],0.973
same,normalized growth,[27],0.974
same,normalized growth,[28],0.993
same,normalized growth,[29],0.989
same,normalized growth,[30],0.98
same,normalized growth,[31],0.947
same,normalized growth,[32],0.977
same,normalized growth,[33],0.965
same,normalized growth,[34],0.977
same,normalized growth,[35],0.982
same,normalized growth,[36],0.957
same,normalized growth,[37],0.982
same,normalized growth,[38],0.921
same,normalized growth,[39],0.987
same,normalized growth,[40],0.957
same,normalized growth,[41],0.976
same,normalized growth,[42],1.04
same,normalized growth,[43],0.992
same,normalized growth,[44],0.987
same,normalized growth,[45],0.973
same,normalized growth,[46],0.98
same,normalized growth,[47],0.997
same,normalized growth,[48],0.972
same,normalized growth,[49],0.999
same,normalized growth,[50],0.98
same,normalized growth,[51],0.977
same,normalized growth,[52],0.898
same,normalized growth,[53],1.04
same,normalized growth,[54],0.982
same,normalized growth,[55],0.98
same,normalized growth,[56],0.99
same,normalized growth,[57],0.993
same,normalized growth,[58],0.992
same,normalized growth,[59],0.965
same,normalized growth,[60],1
same,normalized growth,[61],0.985
same,normalized growth,[62],0.982
same,normalized growth,[63],0.997
same,normalized growth,[64],0.988
same,normalized growth,[65],0.974
same,normalized growth,[66],0.957
same,normalized growth,[67],0.981
same,normalized growth,[68],0.975
same,normalized growth,[69],0.995
same,normalized growth,[70],0.969
same,normalized growth,[71],0.954
same,normalized growth,[72],0.962
same,normalized growth,[73],0.941
same,normalized growth,[74],0.985
same,normalized growth,[75],0.979
same,normalized growth,[76],0.91
same,normalized growth,[77],0.984
same,normalized growth,[78],1.03
same,normalized growth,[79],0.982
same,normalized growth,[80],0.973
same,normalized growth,[81],1.01
same,normalized growth,[82],0.983
same,normalized growth,[83],0.98
same,normalized growth,[84],1.06
same,normalized growth,[85],1.01
same,normalized growth,[86],0.96
same,normalized growth,[87],0.989
same,normalized growth,[88],0.969
same,normalized growth,[89],0.921
same,normalized growth,[90],1.01
same,normalized growth,[91],1.01
same,normalized growth,[92],0.93
same,normalized growth,[93],1.01
same,normalized growth,[94],0.979
O=c1c2cc(O)c(O)cc2oc2cc(O)c(C3O[C@H](CO)[C@H](O)[C@@H](O)[C@H]3O)c(O)c12 (stereo not given in full),normalized growth,[1],1.01
same,normalized growth,[2],1.02
same,normalized growth,[3],1.02
same,normalized growth,[4],1.03
same,normalized growth,[5],1.08
same,normalized growth,[6],1.02
same,normalized growth,[7],1.02
same,normalized growth,[8],1.03
same,normalized growth,[9],1.01
same,normalized growth,[10],1.04
same,normalized growth,[11],1.02
same,normalized growth,[12],1.02
same,normalized growth,[13],1.02
same,normalized growth,[14],1.03
same,normalized growth,[15],1.04
same,normalized growth,[16],1.02
same,normalized growth,[17],1.02
same,normalized growth,[18],1.03
same,normalized growth,[19],1.04
same,normalized growth,[20],1.11
same,normalized growth,"locus YDR195W, strain ref2",1.12
same,normalized growth,[21],1.04
same,normalized growth,[22],1.01
same,normalized growth,[23],1.01
same,normalized growth,[24],1.07
same,normalized growth,[25],1.02
same,normalized growth,[26],1.02
same,normalized growth,[27],1.02
same,normalized growth,[28],1
same,normalized growth,[29],1.04
same,normalized growth,[30],1.03
same,normalized growth,[31],1.12
same,normalized growth,[32],1.02
same,normalized growth,[33],1.03
same,normalized growth,[34],1.03
same,normalized growth,[35],1.04
same,normalized growth,[36],1.14 [resistant] (active)
same,normalized growth,[37],0.986
same,normalized growth,[38],1
same,normalized growth,[39],1.01
same,normalized growth,[40],0.973
same,normalized growth,[41],0.982
same,normalized growth,[42],0.945
same,normalized growth,[43],1.03
same,normalized growth,[44],1.02
same,normalized growth,[45],1.03
same,normalized growth,[46],1.01
same,normalized growth,[47],0.999
same,normalized growth,[48],1.02
same,normalized growth,[49],0.98
same,normalized growth,[50],0.993
same,normalized growth,[51],1.02
same,normalized growth,[52],0.937
same,normalized growth,[53],0.988
same,normalized growth,[54],1.02
same,normalized growth,[55],1.03
same,normalized growth,[56],1.04
same,normalized growth,[57],1.02
same,normalized growth,[58],1.01
same,normalized growth,[59],1.01
same,normalized growth,[60],1.1
same,normalized growth,[61],0.985
same,normalized growth,[62],1.06
same,normalized growth,[63],1.02
same,normalized growth,[64],1.07
same,normalized growth,[65],1.03
same,normalized growth,[66],1.01
same,normalized growth,[67],1.01
same,normalized growth,[68],1.01
same,normalized growth,[69],1
same,normalized growth,[70],1.01
same,normalized growth,[71],1.07
same,normalized growth,[72],1.02
same,normalized growth,[73],1.13 [resistant] (active)
same,normalized growth,[74],1.02
same,normalized growth,[75],1.02
same,normalized growth,[76],0.98
same,normalized growth,[77],0.986
same,normalized growth,[78],0.992
same,normalized growth,[79],1.02
same,normalized growth,[80],1.03
same,normalized growth,[81],0.981
same,normalized growth,[82],0.999
same,normalized growth,[83],1.03
same,normalized growth,[84],0.968
same,normalized growth,[85],0.887
same,normalized growth,[86],0.988
same,normalized growth,[87],1.01
same,normalized growth,[88],0.938
same,normalized growth,[89],0.995
same,normalized growth,[90],0.961
same,normalized growth,[91],0.969
same,normalized growth,[92],1.05
same,normalized growth,[93],0.997
same,normalized growth,[94],1
